The results in this text go back to PubChem BioAssay.

Test [1] is described as follows: small molecules captured by biotinylated probe aFSTL3 – biochemical, small-molecule microarray, fluorescence 635/667, stem cell growth factor project, primary screen (AID 1064).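 Also: measures binding of the biotinylated anti-FSTL3 antibody to printed compounds.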 The conditions noted are these: higher = more signal.
Test [2] is described as follows: binders from COS7 lysate, DM2A8 probe, primary screen, torsin A project, cell lysate, small-molecule microarray, fluorescence 635/667 (AID 1065). The conditions noted are these: higher = more signal, COS7 lysate expressing mutant human TOR1A.
The nature of test [3]: small molecules captured by biotinylated probe aFGF2 – biochemical, small-molecule microarray, fluorescence 635/667, stem cell growth factor project, primary screen (AID 1067).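 Also: measures binding of biotinylated aFGF2 protein to printed compounds on slides; z-score merges feature fluorescence and signal-to-noise across triplicate slides.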 To be noted: higher = more signal.
Test [4] in a line: small molecules captured by biotinylated probe aFGF10 – biochemical, small-molecule microarray, fluorescence 635/667, stem cell growth factor project, primary screen (AID 1071).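 Also: score merges 667 nm spot intensity and signal to noise from triplicate slides.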 The conditions noted are these: higher = more signal.
In test [5] the target is Neurogenic locus notch homolog protein 2 (Homo sapiens) (UniProt Q04721). Briefly: small molecules binding Notch2 protein – biochemical, small-molecule microarray, 635 nm fluorescence, stem cell growth factors, primary screen (AID 1073). To be noted: higher = more signal.
Chain of Neurogenic locus notch homolog protein 2 (Homo sapiens) (Q04721 whole entry, looked up, canonical isoform): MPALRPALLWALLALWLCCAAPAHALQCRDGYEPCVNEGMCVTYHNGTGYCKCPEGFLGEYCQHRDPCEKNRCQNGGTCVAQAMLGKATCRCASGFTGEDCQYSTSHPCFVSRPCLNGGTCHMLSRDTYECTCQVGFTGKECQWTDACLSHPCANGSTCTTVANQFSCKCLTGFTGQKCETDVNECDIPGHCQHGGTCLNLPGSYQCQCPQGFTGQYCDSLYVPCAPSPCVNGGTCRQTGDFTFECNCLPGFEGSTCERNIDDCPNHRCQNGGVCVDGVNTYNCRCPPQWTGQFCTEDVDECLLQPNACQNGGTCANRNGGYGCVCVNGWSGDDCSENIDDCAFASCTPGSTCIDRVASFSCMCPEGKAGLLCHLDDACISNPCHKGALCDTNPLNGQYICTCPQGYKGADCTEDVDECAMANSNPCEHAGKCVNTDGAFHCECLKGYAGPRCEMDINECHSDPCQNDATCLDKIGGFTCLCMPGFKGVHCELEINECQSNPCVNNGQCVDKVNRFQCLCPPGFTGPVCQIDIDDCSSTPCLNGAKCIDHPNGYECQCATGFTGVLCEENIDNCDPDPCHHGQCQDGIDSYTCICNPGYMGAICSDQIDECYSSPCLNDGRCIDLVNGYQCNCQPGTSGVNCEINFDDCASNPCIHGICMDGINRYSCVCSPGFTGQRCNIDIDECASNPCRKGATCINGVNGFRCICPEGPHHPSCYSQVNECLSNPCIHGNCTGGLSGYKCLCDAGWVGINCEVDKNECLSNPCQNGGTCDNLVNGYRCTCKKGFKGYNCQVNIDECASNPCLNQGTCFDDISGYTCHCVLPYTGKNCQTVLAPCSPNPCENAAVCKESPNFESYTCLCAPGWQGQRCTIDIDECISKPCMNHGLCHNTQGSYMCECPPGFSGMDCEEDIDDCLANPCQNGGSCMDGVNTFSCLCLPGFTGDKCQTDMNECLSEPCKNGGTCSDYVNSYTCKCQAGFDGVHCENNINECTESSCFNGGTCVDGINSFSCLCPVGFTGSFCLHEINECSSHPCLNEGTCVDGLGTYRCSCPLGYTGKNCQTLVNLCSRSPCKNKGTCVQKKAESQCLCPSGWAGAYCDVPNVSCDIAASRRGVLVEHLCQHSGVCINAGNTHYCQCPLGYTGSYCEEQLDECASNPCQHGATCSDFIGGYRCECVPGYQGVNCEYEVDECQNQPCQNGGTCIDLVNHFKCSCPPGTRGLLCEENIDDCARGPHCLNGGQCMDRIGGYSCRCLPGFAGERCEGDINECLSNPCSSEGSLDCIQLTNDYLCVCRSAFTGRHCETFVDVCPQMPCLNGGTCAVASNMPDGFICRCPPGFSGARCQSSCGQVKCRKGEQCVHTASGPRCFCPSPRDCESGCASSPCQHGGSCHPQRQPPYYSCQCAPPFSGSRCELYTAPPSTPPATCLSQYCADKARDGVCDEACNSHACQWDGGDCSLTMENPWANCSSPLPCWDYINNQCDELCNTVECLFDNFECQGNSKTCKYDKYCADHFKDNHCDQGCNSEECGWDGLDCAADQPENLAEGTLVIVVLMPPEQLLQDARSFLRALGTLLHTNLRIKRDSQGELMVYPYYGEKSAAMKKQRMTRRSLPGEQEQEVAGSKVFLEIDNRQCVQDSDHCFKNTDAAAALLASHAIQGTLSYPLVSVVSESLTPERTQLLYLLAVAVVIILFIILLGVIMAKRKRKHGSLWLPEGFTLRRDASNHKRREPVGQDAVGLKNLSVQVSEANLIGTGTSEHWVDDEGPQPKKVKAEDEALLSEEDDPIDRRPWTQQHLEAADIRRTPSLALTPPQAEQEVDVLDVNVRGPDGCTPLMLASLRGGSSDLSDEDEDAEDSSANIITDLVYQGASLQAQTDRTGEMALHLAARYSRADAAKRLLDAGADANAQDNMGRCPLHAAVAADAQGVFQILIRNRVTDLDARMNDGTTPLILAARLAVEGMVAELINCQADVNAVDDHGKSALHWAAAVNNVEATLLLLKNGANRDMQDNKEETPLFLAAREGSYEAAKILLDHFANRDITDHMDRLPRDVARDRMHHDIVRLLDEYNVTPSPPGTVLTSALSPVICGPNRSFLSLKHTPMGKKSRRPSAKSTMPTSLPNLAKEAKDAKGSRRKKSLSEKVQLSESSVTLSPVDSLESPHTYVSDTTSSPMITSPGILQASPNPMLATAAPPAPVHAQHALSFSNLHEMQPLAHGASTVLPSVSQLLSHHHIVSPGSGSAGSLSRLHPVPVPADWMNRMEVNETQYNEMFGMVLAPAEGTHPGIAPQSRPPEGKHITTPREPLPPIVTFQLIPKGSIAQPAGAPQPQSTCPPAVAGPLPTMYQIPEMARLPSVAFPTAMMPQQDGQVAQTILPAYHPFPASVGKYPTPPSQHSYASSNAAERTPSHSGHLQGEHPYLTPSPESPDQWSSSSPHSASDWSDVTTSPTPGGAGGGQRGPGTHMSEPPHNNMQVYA
Test [6] deals with Pro-neuregulin-1, membrane-bound isoform (Homo sapiens) (UniProt Q02297). Briefly: small molecules binding neuregulin-1 protein – biochemical, small-molecule microarray, fluorescence 635/667, psychiatric disease protein project, primary screen (AID 1075).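 Also: score combines 667 nm spot fluorescence with signal to noise.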 The conditions noted are these: NRG1 binding, 635 nm fluorescence, higher = more signal.
Test [7] relates to Neuregulin-1 EGF-like domain. Briefly: small molecules binding NRG1 EGF domain – biochemical, small-molecule microarray, 635 nm fluorescence, primary screen (AID 1081).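 Also: binding of the protein to compounds printed on small-molecule microarray slides.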 The conditions noted are these: higher = more signal.
Test [8] can be described thus: FRG1 expression reporter modulators in myotubes – cell-based, C2C12 myotubes, firefly/Renilla luciferase, luminescence, FRG1 inhibition for FSHD, primary screen (AID 1084). To be noted: FRG1 promoter luciferase, higher = more signal, called active from +8 up or from −8 down.
The nature of test [9]: small molecules captured by biotinylated probe aFST – biochemical, small-molecule microarray, fluorescence 635/667, stem cell growth factor project, primary screen (AID 1086).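 Also: score merges 667 nm fluorescence with signal-to-noise of each printed compound spot.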 To be noted: higher = more signal.
The nature of test [10]: binders of probe aHhip on microarray, primary screen, stem cell growth factor project, biochemical, small-molecule microarray, fluorescence 635/667 (AID 1087).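 Also: score merges spot fluorescence at 667nm with spot signal to noise ratio.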 To be noted: higher = more signal.
Test [11] has as its system PRMT1 (protein arginine N-methyltransferase 1). In words: small molecules binding arginine methyltransferase PRMT1 – biochemical, small-molecule microarray, 635 nm fluorescence, primary screen (AID 1088).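 Also: binding of Prmt1 protein to compounds spotted on small-molecule microarray slides.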 To be noted: higher = more signal.
A short description of test [12]: growth effects on S. cerevisiae YJM789 – YJM789 clinical isolate, OD600, 24 h, basal, primary screen (AID 1089).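 Also: growth of clinical yeast isolate S. cerevisiae YJM 789 seeded 1000 cells per well; test concentration not given here.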 The conditions noted are these: higher = more signal, called active from +8 up or from −8 down.
Test [13] is described as follows: S. pombe growth modifiers, basal conditions – strain 972, OD600, 24 h, no modulator, primary screen (AID 1090).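 Also: basal condition with compound alone and no growth modifier present; test concentration not given here.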 To be noted: S. pombe 972 growth, higher = more signal, called active from +8 up or from −8 down.
The nature of test [14]: budding yeast growth modifiers under rapamycin – strain BY4716, OD600, 96 h, primary screen (AID 1091). Also: test concentration not given here. To be noted: S. cerevisiae BY4716 + rapamycin, higher = more signal, called active from +8 up or from −8 down.
In test [15] the target is Torsin-1A-interacting protein 2 (Homo sapiens) (UniProt Q8NFQ8). Briefly: small molecules binding lysate-expressed LULL1 – cell lysate, human LULL1 lysate, 635/667 nm fluorescence, primary screen (AID 1092).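 Also: score merges per-feature 667 nm fluorescence with signal-to-noise.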 The conditions noted are these: small-molecule microarray, hLULL1 lysate binding, 635 nm fluorescence; higher = more signal.
A short description of test [16]: optical density change of DRC41 E. coli – strain DRC41, OD650, 24 h, E. coli filamentation project, primary screen (AID 1093).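 Also: MC1000 strain lacking acrAB efflux and sulA so SOS filamentation is blocked; test concentration not given here.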 The conditions noted are these: E. coli DRC41 growth, higher = more signal, called active from +8 up or from −8 down.
The nature of test [17]: probe aLefty2 binding to arrayed compounds – biochemical, biotinylated probe, 635/667 nm fluorescence, primary screen (AID 1094).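 Also: score merges spot fluorescence near 667 nm with spot signal-to-noise ratio.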 To be noted: small-molecule microarray, higher = more signal.
Test [18] relates to Noggin (protein binding on small-molecule microarray). Briefly: small molecules binding Noggin protein – biochemical, 635/667 nm fluorescence, primary screen (AID 1095).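 Also: score merges 667 nm feature fluorescence with signal to noise over triplicate slides.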 The conditions noted are these: 635 nm fluorescence, higher = more signal.
For test [19], the target named is Neurogenic locus notch homolog protein 3 (Homo sapiens) (UniProt Q9UM47). In words: small molecules binding NOTCH3 protein – biochemical, 635/667 nm fluorescence, primary screen (AID 1096). To be noted: small-molecule microarray, 635 nm fluorescence, higher = more signal.
Chain of Neurogenic locus notch homolog protein 3 (Homo sapiens) (Q9UM47 whole entry, looked up): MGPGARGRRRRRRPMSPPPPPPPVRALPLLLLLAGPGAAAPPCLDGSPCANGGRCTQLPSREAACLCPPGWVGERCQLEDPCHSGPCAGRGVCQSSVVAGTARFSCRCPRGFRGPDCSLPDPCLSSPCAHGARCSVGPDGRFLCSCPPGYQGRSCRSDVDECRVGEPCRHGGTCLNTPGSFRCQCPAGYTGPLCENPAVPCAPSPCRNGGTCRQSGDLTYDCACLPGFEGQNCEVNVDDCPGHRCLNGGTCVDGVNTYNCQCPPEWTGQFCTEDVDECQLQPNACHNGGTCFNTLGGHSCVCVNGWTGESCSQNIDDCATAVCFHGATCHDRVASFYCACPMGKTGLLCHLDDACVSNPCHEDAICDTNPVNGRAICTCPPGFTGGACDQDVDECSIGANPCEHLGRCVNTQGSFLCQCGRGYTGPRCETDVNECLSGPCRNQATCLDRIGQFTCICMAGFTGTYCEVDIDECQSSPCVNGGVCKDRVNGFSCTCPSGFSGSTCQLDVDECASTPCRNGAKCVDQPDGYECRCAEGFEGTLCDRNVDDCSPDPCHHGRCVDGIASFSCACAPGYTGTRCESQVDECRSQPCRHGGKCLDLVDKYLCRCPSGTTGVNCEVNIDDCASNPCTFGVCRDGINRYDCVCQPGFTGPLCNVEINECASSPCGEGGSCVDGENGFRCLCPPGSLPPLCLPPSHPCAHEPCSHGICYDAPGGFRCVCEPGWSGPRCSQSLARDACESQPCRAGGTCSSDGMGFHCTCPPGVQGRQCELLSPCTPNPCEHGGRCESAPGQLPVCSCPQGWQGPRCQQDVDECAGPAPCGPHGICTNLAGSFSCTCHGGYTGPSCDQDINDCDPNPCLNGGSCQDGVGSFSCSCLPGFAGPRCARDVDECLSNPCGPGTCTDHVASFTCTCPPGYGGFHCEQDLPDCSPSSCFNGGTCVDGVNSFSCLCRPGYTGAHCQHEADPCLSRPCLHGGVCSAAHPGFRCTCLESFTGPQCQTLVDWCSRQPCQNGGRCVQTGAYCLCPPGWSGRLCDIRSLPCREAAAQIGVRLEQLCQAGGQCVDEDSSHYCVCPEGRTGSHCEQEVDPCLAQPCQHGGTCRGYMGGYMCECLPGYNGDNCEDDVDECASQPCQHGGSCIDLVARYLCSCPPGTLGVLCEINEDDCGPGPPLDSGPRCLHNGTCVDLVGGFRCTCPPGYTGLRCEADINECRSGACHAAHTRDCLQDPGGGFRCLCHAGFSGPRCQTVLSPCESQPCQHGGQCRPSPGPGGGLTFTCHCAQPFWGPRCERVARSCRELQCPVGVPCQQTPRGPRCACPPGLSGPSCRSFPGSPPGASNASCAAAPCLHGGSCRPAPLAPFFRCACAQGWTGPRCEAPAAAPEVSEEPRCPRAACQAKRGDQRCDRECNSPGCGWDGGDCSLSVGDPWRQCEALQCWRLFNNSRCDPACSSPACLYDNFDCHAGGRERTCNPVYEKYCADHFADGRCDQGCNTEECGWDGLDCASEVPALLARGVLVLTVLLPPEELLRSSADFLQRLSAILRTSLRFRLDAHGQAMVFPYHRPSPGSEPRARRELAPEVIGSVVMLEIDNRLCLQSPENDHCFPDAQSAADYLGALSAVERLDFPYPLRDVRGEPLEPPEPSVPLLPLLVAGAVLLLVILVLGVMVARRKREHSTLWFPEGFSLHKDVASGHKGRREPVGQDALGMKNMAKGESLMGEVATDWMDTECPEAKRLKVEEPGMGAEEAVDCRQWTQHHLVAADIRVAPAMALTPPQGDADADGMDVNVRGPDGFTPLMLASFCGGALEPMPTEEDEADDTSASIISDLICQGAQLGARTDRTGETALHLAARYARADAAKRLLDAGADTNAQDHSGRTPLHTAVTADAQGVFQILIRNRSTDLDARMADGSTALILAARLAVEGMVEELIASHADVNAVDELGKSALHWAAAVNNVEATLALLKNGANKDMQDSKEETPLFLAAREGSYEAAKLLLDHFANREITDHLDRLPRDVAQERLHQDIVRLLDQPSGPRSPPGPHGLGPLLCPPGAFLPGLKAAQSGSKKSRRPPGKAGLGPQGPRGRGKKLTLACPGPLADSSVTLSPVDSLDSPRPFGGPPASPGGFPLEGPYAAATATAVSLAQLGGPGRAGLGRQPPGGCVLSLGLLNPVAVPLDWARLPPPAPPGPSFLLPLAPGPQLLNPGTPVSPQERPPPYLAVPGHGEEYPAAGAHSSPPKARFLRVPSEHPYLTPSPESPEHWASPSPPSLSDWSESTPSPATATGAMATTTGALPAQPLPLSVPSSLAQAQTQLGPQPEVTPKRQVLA
Test [20] in a line: probe aEGFR binding to arrayed compounds – biochemical, biotinylated probe, 635/667 nm fluorescence, primary screen (AID 1097).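 Also: probe is a biotinylated anti-EGFR antibody binding compounds printed on slides; score combines fluorescence near 667 nm and signal to noise of each spot.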 The conditions noted are these: small-molecule microarray, higher = more signal.

Activity calls are given as the source filed them.

`COCC(=C=CC[C@@H](O)c1cccc(OCCO)c1)CCO`: the composite z-score was -0.117 in test [1]; 0.0969 in test [2]; -0.11 in test [3]; 0.674 in test [4]; 0.234 in [5]; 0.678 in test [6]. For the same compound, the composite z-score is 1.02 in test [7]; 0.101 in test [9]; -0.0074 in test [10]; 0.783 in test [11]; 0.939 in test [15]; -0.171 in test [17]. Further, the values for the composite z-score in [18], in [19] and in test [20] were 0.225, 0.669 and 0.102, respectively. The z-score in test [8] is 0.604 (inactive); in test [12], 0.0995 (inactive); in [13], 0.114 (inactive); in test [14], -0.0032 (inactive); in [16] it was 0.0464 (inactive).
Consider `COc1ccc(C(O)C2C=CC3C(=O)N(c4ccccc4)C(=O)C3N2Nc2ccccc2F)cc1` (stereo not given), for which the composite z-score in test [1] is 0.109; in test [2], 0.67; in [3], -0.0747; in test [4], -0.0293; in test [5], 1.4; in test [6], 1.8. Moreover, the composite z-score is 1.18 in test [7]; 0.115 in test [9]; -0.0296 in test [10]; 1.1 in test [11]; 3.46 in test [15]; 0.183 in test [17]. Besides, the composite z-score in test [18] is 0.164; in test [19], 0.842; in [20], -0.0678. Further, the z-score in [8] is 0.425 (inactive); in test [12], -0.228 (inactive); in test [13], 0.575 (inactive); in test [14], -0.246 (inactive); in test [16], 0.0902 (inactive).
Turning to `O=C1OCCC/C=C\[C@H]2OC34C=CCN(c5ccc6ccccc6c5)C(=O)[C@H]3N(CCCO)C(=O)[C@@H]4C12` (stereo not given in full), the composite z-score was -0.0204 in test [1]; 0.994 in [2]; -0.101 in test [3]; -0.316 in test [4]; -0.631 in test [5]; 0.437 in [6]. The composite z-score is 0.626 in test [7]; -0.72 in test [9]; -0.12 in test [10]; 0.463 in [11]; 0.969 in test [15]; -0.091 in test [17]. Also, the composite z-score in test [18] was -0.534; in test [19], 0.0065; in test [20], -0.195. In addition, the z-score was 1.2 (inactive) in test [8]; -1.59 (inactive) in test [12]; -0.647 (inactive) in test [13]; -0.597 (inactive) in [14]; -0.377 (inactive) in test [16].
Regarding `NC(=O)NCC#Cc1ccc2c(c1)[C@]1(C(=O)N2)[C@H](C(=O)N2CCN(c3ncccn3)CC2)[C@H]2C(=O)O[C@H](c3ccccc3)[C@H](c3ccccc3)N2[C@@H]1c1ccc(OCCO)cc1`, the composite z-score in test [1] was 0.0085; in test [2], 0.0039; in test [3], -0.0222; in [4], 0.375; in test [5], 0.884; in test [6], 0.133. Further, the composite z-score is 0.148 in test [7]; 0.548 in [9]; 0.0659 in test [10]; 1.18 in [11]; 1.89 in test [15]; -0.0321 in [17]. Further, the composite z-score in test [18] was 0.513; in test [19] it was 1.13; in test [20], -0.0271. The z-score in test [8] was 1.62 (inactive); in [12] it was 2.47 (inactive); in [13], 2.31 (inactive); in [14], 5.27 (inactive); in [16] it was 1.37 (inactive).
`O=C(NCCN1CCOCC1)[C@@H]1c2ccccc2C(=O)N(Cc2ccccc2)[C@H]1c1ccc(CO)cc1`: the composite z-score in test [1] was 0.39; in [2], -0.334; in test [3] it was -0.175; in test [4], -0.961; in test [5], -0.913; in [6] it was 1.77. Further, the composite z-score in test [7] was 1.1; in [9], -0.0557; in [10], -0.312; in test [11] it was -0.845; in test [15], 0.0893; in test [17], -0.129. Further, the composite z-score is 0.278 in test [18], -0.036 in [19] and -0.204 in test [20]. For the same compound, the z-score in test [8] is -0.508 (inactive); in [12] it was -0.0009 (inactive); in test [13], 0.253 (inactive); in [14], -0.412 (inactive); in [16], 0.311 (inactive).
